# From PubChem
# Sampled rows, rich in hits. Any-hit rate of the full collection: about 1.4%.
# BRCA1 expr up: BRCA1 expression activation | MCF7-BRCA1-FFLuc reporter, luminescence, 48 h; response scale: scaled: vehicle 0%, 10 µM genistein 100% | Potency, µM (titrated, usually from 46.1 µM), without a hit: top-dose activation, usual class: activators | 380,000 compounds, 1.1% hits; note: potency is the fitted concentration of half-maximal effect; nearly all actives have a fitted effect of over 80% in size
#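 First, MCF7-BRCA1-FFLuc cells (2000/well) attach for 2 h; next, compounds are pin-added and incubated 48 h at 37 °C; finally, luciferase reagent is added and luminescence read after 15 min.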
# N370S GC mod: N370S glucocerebrosidase modulation, Gaucher chaperone candidate; P04062; N370S GC spleen homogenate, 4MU-glucoside fluorescence; Potency, µM (doses to about 59.4 µM), for inactives: at the top dose activity change, negative = inhibition, most hits filed as inhibitors; 330,000 compounds, 0.092% hits; AID 2101;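 note: potency is the fitted concentration of half-maximal effect; 0% = full enzyme activity and -100% = no enzyme basal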
# a7 integrin act: activators of alpha7 integrin expression for muscular dystrophy. alpha7betagal myoblasts, beta-gal FDG fluorescence, 48 h. Potency, µM (highest dose often 38.3 µM), for the others: at the highest dose activation, most hits filed as activators. 350,000 compounds, 0.064% hits;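 note: potency is the fitted concentration of half-maximal effect; 100% = response of the positive control SU9516; nearly all actives have a fitted effect of over 60% in size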
#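 Alpha7betagal+/- myoblasts (passage 13) were plated 16-24 hr, then exposed to compounds (1:260 dilution of DMSO stock) for 48 hours at 37C. After MPER lysis, β-galactosidase reporter activity was read as FDG fluorescence (ex 480/em 540) after 30 minutes.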
# IL-2 act: activates IL-2 in a cell-based reporter assay; 360,000 compounds, 0.065% hits; IL-2 activation reporter assay, cell-based qHTS; stimulated with anti-CD3/CD4/CD28 beads; in transgenic mouse T cells; activation, % (series mostly up to about 46 µM); AID 652025; in the data active = activation above about 50%; inconclusive = mostly about 30% to 49%; note: 0% is about no effect
#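 First, unstimulated transgenic mouse T cells were exposed to compound for 60 min. Next, anti-CD3/anti-CD4-coated beads with anti-CD28 were added. Finally, after 18 h at 37 degrees C, EGFP and DsRed were imaged.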
# Nrf2 ARE act: activates Nrf2 signaling. AREc32 ARE-luciferase reporter (MCF7-derived line), luminescence, 24 h. Potency, µM (doses to about 46.1 µM), without a hit: at the highest dose activation, actives largely listed as activators. 410,000 compounds, 0.31% hits. AID 624171; note: potency is the fitted concentration of half-maximal effect; % of control where 0% means no effect; nearly all actives have a fitted effect of over 65% in size
#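 ARE-driven firefly luciferase activity in AREc32 cells measured after a 24 hr compound exposure at 37 deg C, using Steady-Glo reagent and a 30 min room-temperature hold.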
# Chronic BCR inh: blocks chronic active B-cell receptor signaling. ABC-DLBCL IkBa-CBG/CBR reporter, luminescence ratio, 4 h. AID 493014. 340,000 compounds, 0.05% hits. Potency, µM (series often up to 46.1 µM), without a hit: at the highest dose activity change, negative = inhibition, hits mostly inhibitors; active = well fitted inhibition curve with a large enough effect in the signal ratio, with a control signal flat, not every such curve was filed as active; inconclusive = small, poorly fitted or top-dose-only effect, or effect the other way, or a change in a side signal; the % refers to the signal ratio;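 note: potency is the fitted concentration of half-maximal effect; plate controls were basal doxycycline-induced cells for no effect and cells given 10 µM MG132 for full effect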
#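 TMD8 ABC-DLBCL cells carrying doxycycline-inducible green luciferase fused to IkappaBalpha plus unfused red luciferase were exposed to compounds (up to 46 uM) for 4 hrs at 37C. Activity came from the overlap-corrected green/red luminescence ratio.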
# Starred values were filed as active, the others as inactive; u = inconclusive; x = no result given; [ ] = dose if it differs, or a comment. Unless noted, calls come from the whole dose curve; as a rule, active = well fitted curve in the direction sought with a large enough effect; inconclusive = small, poorly fitted or top-dose-only effect, or another doubt; inactive = no such curve, though single readings can be large; an effect the other way counts as inactive or inconclusive.
SMILES,BRCA1 expr up,N370S GC mod,a7 integrin act,IL-2 act,Nrf2 ARE act,Chronic BCR inh
CN(C)CCNC(=O)c1cccc(-c2cccc3nncn23)c1,4%,x,x,3,0%[9.22 µM],x
COCCNc1cc(N)c([N+](=O)[O-])cc1[N+](=O)[O-],-20%,21%,-14%,-2,3%,0%
CCOC(=O)C1=C(COC(=O)c2cccc(N(C)C)c2)NC(=O)NC1C (centres undefined),4.5µM*,3%,-13%,-4,1%,5%
O=C(NCCn1ccc2ccccc21)c1ccc2c(c1)OCO2,2.5µM*,0%,-17%,-3,-1%,u
CN(C)c1ccc(C=Cc2ccnc3c(O)cccc23)cc1,-64%,x,-39%,148*,20%,x
C[C@@H](CCCCC(=O)Nc1ccc(C(F)(F)F)cc1)NCCc1cnc[nH]1,x,-7%,x,x,x,x
Nn1c(Nc2ccccc2)nc2ccccc21,10µM*,-28%,-18%,0,6%,-3%
Cc1ccccc1OCC(=O)NCC(=O)OCc1ccc2ccccc2c1,4%,x,x,x,x,x
COC(=O)c1sc2nc(CSc3nc4ccc(C)cc4[nH]3)[nH]c(=O)c2c1C,-53%,9%,17%,u,2%,8%
O=[N+]([O-])c1ccccc1NCCNc1ncc(C(F)(F)F)cc1Cl,66%,4%,11%,0,5%,2%
Cc1c(C(=O)NCCN2CCOCC2)oc2ccc(S(=O)(=O)N3CCCCCC3)cc12,0%,16µM*,-21%,1,0%,4%
CN(C)/C=C/C(=O)c1cnc(-c2cccc(Cl)c2)s1,u,5%,37%,0,7%,u
Clc1ccc(Cc2nnc(-c3ccccc3Br)o2)cc1,14µM*,1%,17%,-1,4%,u
S=C(NCc1ccco1)Nc1ccc(Cl)cc1Cl,7.9µM*,1%,22%,0,10%,0%
Cc1nnc(NC(=O)c2sc3nc(-c4cccs4)cc(C(F)(F)F)c3c2N)s1,-71%,-4%,-14%,11,3%,u
Cc1ccc(C(=O)Nc2nc(-c3ccccn3)cs2)o1,-48%,1%,-17%,2,2%,5%
COc1ccc(CCNC(=O)c2ccc(SC)cc2OC)cc1,-12%,6%,16%,-1,0%,u
COC(=O)c1sc(NC(=O)COc2cccnc2[N+](=O)[O-])c(C(=O)OC)c1C,-10%,x,-22%,1,-1%,u
Oc1ccc(NCc2ccc(OCc3ccccc3)cc2)cc1,-1%,2%,-74%,-1,u,u
O=C(Cc1c[nH]c2ccccc12)N1CCc2ccccc21,11µM*,12%,-8%,3,3%,u
CCn1c(C)nc2cc(C(=O)NNC(=S)Nc3ccccc3Cl)ccc21,4µM*,-4%,18%,-1,3%,u
O=C(COc1ccc(Cl)cc1Cl)NCc1ccco1,10µM*,-4%,24%,0,6%,u
O=C(Nc1ccc2c(c1)OCCO2)c1cccc(S(=O)(=O)N2CCOCC2)c1,10µM*,-2%,-25%,-1,1%,-1%
Cc1ccc(C(=O)Nc2nc(-c3ccc4c(c3)OCCO4)cs2)o1,8.9µM*,x,11%,0,3%,x
CCOc1ccc(Nc2nc3ccccc3n2C)cc1,2.5µM*,x,23%,-3,3%,x
O=C(Nc1nc(-c2ccc(Cl)cc2)cs1)C1CCCO1 (centres undefined),6.3µM*,2%,u,-1,4%,1%
N=C1C(c2nc3ccccc3s2)=C(O)CN1Cc1ccco1,7.1µM*,u,5%,3,8%,4%
Cn1cc(/C=N/n2cnc3scc(-c4ccc(Cl)cc4)c3c2=O)c2ccccc21,-54%,-9%,-16%,-1,0%,3.5µM*
